# Results from PubChem BioAssay AID1063 (University of Pittsburgh Molecular Library Screening Center, 2008).
# Among all 200,000 compounds or so, about 18,000 (9%) were called active. Rule as the data show it: active = inhibition above about 50%; inactive = the rest. The sample as a whole holds a higher share of actives than the screen did.
# Test: antileishmanial activity against promastigotes – primary screen (AID 1063);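 also: promastigotes grown with compound for 44 hours at 28 °C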
# Settings: Leishmania major promastigotes, resazurin fluorescence viability; at 10 µM; active compounds read high
row,SMILES,inhibition
1,CC(=O)c1cc(-c2ccccc2)n(CC(=O)NC2CCCCC2)c1C,-2.4% (inactive)
2,O=C(CCN1CCc2ccccc2C(O)(c2ccccc2)C1)c1ccc2c(c1)OCCO2 (stereo not drawn),95.3% (active)
3,CCC1CCCCN1CCCNC(=O)Cn1nc(-c2ccccc2)ccc1=O (stereo not drawn),-4.42% (inactive)
4,COc1cccc(NC(=S)NCCCN2CCOCC2)c1,1.1% (inactive)
5,CCc1ccccc1NC(=O)CN(C)C(=O)COc1ccc(C)nc1[N+](=O)[O-],57.1% (active)
6,O=C(CN1C(=O)/C(=C/c2ccccc2F)Sc2ccccc21)NCc1cccnc1,19.2% (inactive)
7,CCCC1NC(=S)NC(C)=C1C(C)=O (stereo not drawn),-12.4% (inactive)
8,COCCn1nnnc1C(c1ccccc1Cl)N1CCN(c2ccccc2OC)CC1 (stereo not drawn),-0.67% (inactive)
9,COc1cccc(C(=O)Nc2ccc(NC(=O)c3ccco3)cn2)c1,4.41% (inactive)
10,COc1ccc(OC)c(CNC(=O)c2cc(=O)[nH]c3ccc(S(=O)(=O)N4CCCC4)cc23)c1,-4.76% (inactive)
11,NC(=O)c1ccccc1N(Cc1ccccc1)S(=O)(=O)c1ccccc1,2.81% (inactive)
12,CCCCn1c(=S)[nH]c2ccccc2c1=O,-2.23% (inactive)
13,Cc1ccc(C(=O)N2CC(=O)Nc3ccccc32)o1,-0.84% (inactive)
14,Fc1ccc(N2CCN(Cc3cnc(Oc4ccc(Br)cc4)s3)CC2)cc1,-8.09% (inactive)
15,COc1ccc(NC(=O)CSc2nnc(-c3ccccc3F)n2C2CC2)cc1S(N)(=O)=O,2.82% (inactive)
16,COc1cc(CNCCN(C)C)ccc1OCc1c(F)cccc1Cl,66.6% (active)
17,CC(=O)Nc1ccccc1NC(=O)c1cc(C)cc(C)c1,-0.58% (inactive)
18,Cc1cccc(N2CCN(c3ccc(NC(=O)/C=C\C(=O)O)cc3)CC2)c1,-2.44% (inactive)
19,O=C(O)c1ccc(/C=N/NC(=S)NCc2ccccc2)cc1,-3.57% (inactive)
20,CC(C)c1cc(NCc2ccccn2)n2c(nc3ccccc32)c1C#N,8.36% (inactive)
21,CCOc1ccc(/C=N/Nc2nncc(-c3ccccc3)n2)cc1OC,-2.97% (inactive)
22,COc1ccc(-c2csc(NC(=O)COC(=O)c3ccc(Br)o3)n2)cc1,95.2% (active)
23,Cc1cc(NC(=O)CN2C(=O)NC(CCc3ccccc3)C2=O)no1 (stereo not drawn),4.06% (inactive)
24,CCOc1ccc(C(CC(=O)O)NC(=O)C23CC4CC(CC(C4)C2)C3)cc1OC (stereo not drawn),3.74% (inactive)

row,SMILES,inhibition
1,CCCCOC(=O)CCCc1ccc([N+](=O)[O-])cc1[N+](=O)[O-],0.48% (inactive)
2,CCOC(=O)c1c(-c2cccc(C)c2)csc1NC(=O)c1c(-c2ccccc2)noc1C,1.98% (inactive)
3,Cc1nnc(SCC(=O)NNC(=O)c2ccc(Cl)cc2)n1CC1CCCO1 (stereo not drawn),-2.51% (inactive)
4,CCCN(CCC)CCNC(=O)c1cc2c(C)nc3ccccc3c2o1,56.9% (active)
5,CCOC(=O)CCCNC(=O)COC(=O)/C=C/c1ccc2c(c1)OCO2,-1.67% (inactive)
6,O=S1(=O)CC/C(=N\Nc2ccc(F)cc2)c2ccsc21,-11.7% (inactive)
7,CCOC(=O)N/N=C/c1cn(Cc2ccccc2Cl)c2ccccc12,83.9% (active)
8,O=C(c1ccccc1)c1ccc2nc(N3CCCCC3)c3nncn3c2c1,-0.8% (inactive)
9,CSCCC(Nc1ccc(S(=O)(=O)N2CCOCC2)cc1[N+](=O)[O-])C(=O)OCC(=O)N(C(C)C)C(C)C (stereo not drawn),6.07% (inactive)
10,CCCC(=O)NC(C)C(c1cccs1)N1CCN(c2ccccc2)CC1 (stereo not drawn),21.8% (inactive)
11,COc1ccccc1N1CCN(C(=O)c2cc(-c3ccc(Cl)c(Cl)c3)on2)CC1,-6.68% (inactive)
12,COc1cc2c(cc1O)C(SC)=NC(C)(C)C2,77.2% (active)
13,Cc1ccc(N(Cc2cc3ccccc3[nH]c2=O)C(=O)c2cccs2)cc1,75.4% (active)
14,COc1cccc(NC(=S)N(Cc2ccc(C)cc2)Cc2ccccn2)c1,94.4% (active)
15,NS(=O)(=O)c1ccc(CCNC(=O)c2ccc([N+](=O)[O-])cc2[N+](=O)[O-])cc1,-7.26% (inactive)
16,CCOC(=O)c1sc(NC(=O)C(CC)Sc2nccn2C)nc1C (stereo not drawn),9.41% (inactive)
17,COc1ccc(/C=N/NC(=O)c2ccc(Cl)cc2)cc1COC(C)=O,-8.12% (inactive)
18,CC(=O)Nc1cccc(OCC(=O)/C=C2\N(C)c3ccccc3C2(C)C)c1,48.1% (inactive)
19,Cc1cc(Oc2ccc(Cl)cc2)nc(SCC(=O)c2ccccc2)n1,95.7% (active)
20,COCCNC(=O)/C(C#N)=C/c1nc(N(C)C)n(-c2ccc(F)cc2)c1Cl,10.3% (inactive)
21,CC1CC(C)CN(C/C=C/c2ccccc2[N+](=O)[O-])C1 (stereo not drawn),83.9% (active)
22,C/C(=N/N1CCN(Cc2cccc3ccccc23)CC1)c1cccnc1,17.2% (inactive)
23,CC1=NNC(=O)C1CCC(=O)N/N=C\c1ccc(Cl)c(Cl)c1 (stereo not drawn),-3.71% (inactive)
24,COc1ccccc1N1CCN(CCCCOc2ccc(F)cc2)CC1,-5.52% (inactive)

row,SMILES,inhibition
1,CCc1nc2oc3ccccc3c(=O)c2c(=O)n1Cc1ccc(OC)cc1,8.88% (inactive)
2,Cn1c(=O)n(Cc2ccco2)c(=N)c2c3c(sc21)CCCC3,13.8% (inactive)
3,CCNC(=S)Nc1cccc(Cl)c1C,-6.44% (inactive)
4,O=C(Nc1cccc2ccccc12)N1CCN(Cc2ccc3c(c2)OCO3)CC1,24.5% (inactive)
5,CCOC(=O)C1=C(CC)OC(N)=C(C#N)C1c1ccc(F)cc1F (stereo not drawn),11.4% (inactive)
6,O=C(NCCCn1ccnc1)C(=O)c1cn(CC(=O)N2CCCCCC2)c2ccccc12,10.8% (inactive)
7,COc1ccc(C2=NN(c3ccccc3)C(c3cccs3)C2)cc1 (stereo not drawn),44.3% (inactive)
8,CCOC(=O)c1oc2ccccc2c1NC(=O)c1cccs1,-2.52% (inactive)
9,CC1CCC2(CC1)NC(=O)N(Cc1nnc(-c3cccs3)o1)C2=O (stereo not drawn),1.95% (inactive)
10,Cc1ccc(CN2CCN(Cc3ccc(OCCO)cc3)CC2CCO)o1 (stereo not drawn),-4.28% (inactive)
11,COc1ccc(OCC(=O)NNC(=O)c2cccc(C)c2)cc1,-6.27% (inactive)
12,CCC1CCc2c(sc(NC(C)=O)c2C#N)C1 (stereo not drawn),-3.49% (inactive)
13,CCCCCCC(=O)Nc1nc(C)c(-c2csc(Nc3cccc(OC)c3)n2)s1,56.1% (active)
14,O=C(NCC1CCCO1)C1CCN(C2CCN(C(=O)C3CCCCC3)CC2)CC1 (stereo not drawn),-2.22% (inactive)
15,COc1ccc(CNCCCO)cc1OC,-3.13% (inactive)
16,COC(=O)c1cc(C(=O)N(Cc2ccccc2)c2ccccn2)cc([N+](=O)[O-])c1,8.15% (inactive)
17,O=C(Nc1ccc(S(=O)(=O)N2CCc3ccccc3C2)cc1)c1ccccc1,-4.05% (inactive)
18,O=C(NC1(C(F)(F)F)NC(=O)N(C2CCCCC2)C1=O)c1ccco1 (stereo not drawn),-0.8% (inactive)
19,CN(C)CCCNC(=O)c1ccc2[nH]c3ccccc3c2c1,13% (inactive)
20,CC(OC(=O)c1ccc2ccccc2n1)C(=O)c1ccccc1 (stereo not drawn),-9.05% (inactive)
21,COC(=O)C1=C(C)NC(=O)CC1c1ccccc1OC (stereo not drawn),-5.13% (inactive)
22,COc1ccc(-n2nc3c(c2NC(=O)c2ccc(N4C(=O)CCC4=O)cc2)CSC3)cc1,-0.66% (inactive)
23,O=C(c1ccc2ccccc2n1)N1CCN(c2ccccc2Cl)CC1,-3.63% (inactive)
24,CCCCCC(=O)Nc1ccc(-c2cn3cccnc3n2)cc1,-7.19% (inactive)

row,SMILES,inhibition
1,CS(=O)(=O)N(CC(O)Cn1c2ccccc2c2ccccc21)c1cccc2ccccc12 (stereo not drawn),100% (active)
2,CNC(=O)NC(=O)C(C)N1CCN(C/C=C/c2ccccc2)CC1 (stereo not drawn),9.45% (inactive)
3,CCCCOC(=O)c1ccc(N2C(=O)CC(N3CCN(C/C=C/c4ccccc4)CC3)C2=O)cc1 (stereo not drawn),-5.72% (inactive)
4,C/C(=N/NC(=O)c1ccc(NC(=O)c2ccc(F)cc2)cc1)c1ccccc1,-6.46% (inactive)
5,COc1ccccc1NC(=S)N1CCN(C(c2ccccc2)c2ccccc2)CC1,65.1% (active)
6,C=CCC(CC=C)(C(N)=O)c1ccccc1,2.87% (inactive)
7,COc1ccccc1CSc1nc2ccccc2[nH]1,-3.47% (inactive)
8,CC(=O)N1CCN(c2cccc(C)c2C)CC1,-2.3% (inactive)
9,CC(=O)Nc1ccc(NC(=O)CSc2nnc(COc3ccccc3C)n2CC2CCCO2)cc1 (stereo not drawn),-3.47% (inactive)
10,CCOc1ccc(CCNC(=O)C2=C(C)C(=O)OC23CCC(C)CC3)cc1OCC (stereo not drawn),5.17% (inactive)
11,CCCCCOc1ccc(CSC2=NCCN2)cc1[N+](=O)[O-],88.3% (active)
12,CCNS(=O)(=O)c1ccc(NC(=O)Nc2cccc(OC)c2)cc1,3.37% (inactive)
13,CC1CCCN(CC(O)COc2ccc3c(c2)OCO3)C1 (stereo not drawn),54.4% (active)
14,O=S(=O)(c1ccc2c(c1)OCCO2)N1CCc2ccccc21,-6.88% (inactive)
15,CSc1ccccc1NC(=O)Cc1ccc(Br)cc1,53.5% (active)
16,CCOC(=O)c1cc2c(=O)n3ccccc3nc2n(CC(C)C)c1=NC(=O)c1c(-c2c(F)cccc2Cl)noc1C,98.8% (active)
17,Cc1ccccc1Nc1scc(-c2ccc(Br)cc2)[n+]1-c1ccccc1C,31% (inactive)
18,COc1ccccc1OCCNc1cc(N2CCOCC2)ccc1[N+](=O)[O-],2.32% (inactive)
19,CC/C(=N\NC(=S)NC(C)C)c1ccc(OC(F)F)cc1,16.9% (inactive)
20,COC(=O)C[n+]1cccc2ccccc21,28.5% (inactive)
21,Cc1ccccc1NC(=O)NC1(C(=O)N2CCCC2)CCCCC1,-6.94% (inactive)
